Experimental data from PubChem BioAssay (NCATS).
Values without a mark were called inactive. Calls follow the shape of the dose curve; as a rule, active = well fitted activation curve with a large enough effect; inconclusive = small, poorly fitted or top-dose-only effect; inactive = flat fitted curve, though single readings scatter.

test: Confirmation and Secondary Assay for Modulators of Hemoglobin Beta Chain Splicing at IVS2 705 locus (AID 930); conditions: HeLa EGFP-705 splicing reporter, GFP fluorescence, 48 h; series mostly up to 46.1 µM; activation: at the top concentration;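 also: HeLa cells stably expressing the EGFP-705 splicing reporter; GFP fluorescence per well restored by corrected splicing of the IVS2-705 intron in EGFP; % of control where 0% means no effect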
Summary of the method: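 Read-out: total peak GFP fluorescence per well (488 nm excitation, 500-520 nm emission) by laser-scanning cytometry. Cells: HeLa EGFP-705 splicing reporter, 2 days compound exposure in Optimem/2% FCS.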

| SMILES | activation |
| --- | --- |
| CN(N=O)C(=O)N[C@H]1C(O)C(O)C(CO)O[C@@H]1O (stereo not given in full) | -0.346% |
| Nc1nc(=O)n(C2OC(CO)C(O)C2O)cc1Cl (stereo not given) | 1.02% [at 38.3 µM] |
| Cn1c(=O)[nH]c(=O)c2[nH]cnc21 | 0.649% |
| Nc1ncnc2c1[nH]c(=O)n2C1CC(O)C(CO)O1 (stereo not given) | 0.977% [at 38.3 µM] |
| Nc1nc2c(ncn2C2CC(O)C(CO)O2)c(=O)[nH]1 (stereo not given) | -0.113% [at 38.3 µM] |
| O=c1c(-c2ccc(O)cc2)coc2c(C3OC(CO)C(O)C(O)C3O)c(O)ccc12 (stereo not given) | -1.55% |
| CC1(C)CC[C@]2(C(=O)O)CC[C@@]3(C)C(=CCC4[C@@]5(C)CCC(O)C(C)(C)C5CC[C@@]43C)C2C1 (stereo not given in full) | 2.33% |
| CSCCC(N)C(=O)NC(CC(C)C)C(=O)NC(Cc1ccccc1)C(=O)O (stereo not given) | 0.868% [at 38.3 µM] |
| C=C1C(=O)C23C(O)C1CCC2[C@]12COC3(O)C(O)C1C(C)(C)CC[C@H]2O (stereo not given in full) | 2.59% |
| CC(=O)OC1CC2C(C)(C)C(=O)CC[C@]2(C)C2CC[C@]3(C)C(=CC(=O)OC3c3ccoc3)[C@]12C (stereo not given in full) | 0.651% |
| Cc1cc(O)c(C)c(O)c1C(=O)O | 3.03% |
| COc1ccc(-c2cc(=O)c3c(OC(C)=O)cc(OC(C)=O)cc3o2)cc1 | 0.185% |
| CCC1OC(=O)C(C)[C@@H](O[C@H]2C[C@@](C)(OC)C(O)C(C)O2)C(C)[C@@H](O[C@@H]2OC(C)CC(N(C)C)C2O)[C@@](C)(O)CC(C)C2NC(COCCOC)O[C@H](C2C)[C@@]1(C)O (stereo not given in full) | 2.56% |
| CC(=O)OC1CC[C@@]2(C)C3CC[C@@]4(C)C(CC5O[C@@]6(CCC(C)CO6)C(C)C54)C3CC[C@@H]2C1 (stereo not given in full) | 1.89% |
| O=C(O)C(S)[C@@H](S)C(=O)O (stereo not given in full) | 2.27% |
| CC1CCC2C(C)(C)C3CC12CC[C@]3(C)O (stereo not given in full) | -1.27% [at 38.3 µM] |
| O=C1OC(C(O)CO)C(O)=C1O (stereo not given) | -1.47% |
| CC1c2cccc(O)c2C(O)=C2C(=O)[C@]3(O)C(O)=C(C(N)=O)C(=O)C(N(C)C)C3C(O)C21 (stereo not given in full) | 1.82% |
| COc1c2ccoc2c(OC)c2oc(=O)ccc12 | -0.146% [at 38.3 µM] |
| CO[C@@]1(NC(=O)Cc2cccs2)C(=O)N2C(C(=O)O)=C(COC(N)=O)CSC21 (stereo not given in full) | 2.47% |

| SMILES | activation |
| --- | --- |
| O=C(O)/C=C/C=C/c1ccccc1 | 1.32% [at 38.3 µM] |
| OCC(O)C(O)C(O)C(O)C(O)CO (stereo not given) | 0.612% [at 38.3 µM] |
| C=C1CCC2C(CC2(C)C)C(=O)CCC1O (stereo not given) | 0.228% [at 38.3 µM] |
| C[C@]12CCC(=O)C=C1CCC1C2C(O)C[C@]2(C)C1CC[C@]2(O)C(=O)COC(=O)CCC(=O)O (stereo not given in full) | 1.54% |
| CC(=O)c1ccc[nH]1 | 1.33% [at 38.3 µM] |
| O=C(O)c1cc2ccccc2[nH]1 | 1.35% |
| CC1C(NC(=O)/C(=N/OC(C)(C)C(=O)O)c2csc(N)n2)C(=O)N1S(=O)(=O)O (stereo not given) | 2.12% |
| COc1ccc2cc1Oc1ccc(cc1)CC1c3cc(c(OC)cc3CCN1C)Oc1c(OC)c(OC)cc3c1C(C2)N(C)CC3 (stereo not given) | -0.299% |
| CC1CC[C@@]23CCC4(C)[C@@]5(C)CCC6C(C)(C)C(=O)CC[C@@]6(C)C5C=C[C@@]4(OC2=O)C3C1C (stereo not given in full) | 1.42% [at 38.3 µM] |
| COc1cc(C(C)=O)cc(OC)c1O | 0.523% [at 38.3 µM] |
| COc1cc(OC)c2c(=O)c(-c3ccccc3)coc2c1 | 0.122% [at 38.3 µM] |
| CC1O[C@@H](O[C@@H]2C(O)C[C@H](O[C@@H]3C(O)C[C@@H](OC4CC[C@@]5(C)C6CC[C@]7(C)C(C8=CC(=O)OC8)CC[C@@]7(O)C6CC[C@@H]5C4)OC3C)OC2C)CC(O)[C@H]1O (stereo not given in full) | 0.615% |
| NC(N)=N/N=C\c1c(Cl)cccc1Cl | 0.761% |
| CC(=O)OCC(=O)[C@@]1(O)CCC2C3CCC4=CC(=O)CC[C@]4(C)C3C(=O)C[C@]21C (stereo not given in full) | 1.2% |
| O=c1[nH]cnc2c1ncn2C1CC(O)C(CO)O1 (stereo not given) | 0.3% [at 38.3 µM] |
| O[N+]1=CC=CCC1=S.On1ccccc1=S.[Zn] | 0.444% |
| COc1c2ccoc2cc2oc(C)cc(=O)c12 | -0.0593% [at 38.3 µM] |
| Cc1onc(-c2c(Cl)cccc2Cl)c1C(=O)NC1C(=O)N2C1SC(C)(C)C2C(=O)O (stereo not given) | 1.65% |
| C=C1c2cccc(O)c2C(O)=C2C(=O)[C@]3(O)C(O)=C(C(N)=O)C(=O)C(N(C)C)C3C(O)C12 (stereo not given in full) | 1.47% |
| CC(CCC(=O)O)C1CCC2C3C(=O)CC4CC(=O)CC[C@@]4(C)C3CC(=O)[C@]12C (stereo not given in full) | 0.916% |
